Shown are actives, neighbours in structure and some others; about 3.1% of the full set was active somewhere.
MLL AF4-AF9 inh – blocks AF4 peptide binding to human AF9 | P42568 | AlphaScreen, biotin-AF4 peptide binding to FLAG-AF9 | inhibition, % at 10 µM | 350,000 compounds, 0.47% hits | AID 651704;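 active means every replicate reaching a set inhibition limit, whatever the replicate mean, cut at about 25% in these data; inconclusive means mean inhibition reaches that limit but some replicates miss it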;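 further: 0% = plate neutral control median and 100% = total signal loss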
Target sequence (P42568 whole entry, looked up): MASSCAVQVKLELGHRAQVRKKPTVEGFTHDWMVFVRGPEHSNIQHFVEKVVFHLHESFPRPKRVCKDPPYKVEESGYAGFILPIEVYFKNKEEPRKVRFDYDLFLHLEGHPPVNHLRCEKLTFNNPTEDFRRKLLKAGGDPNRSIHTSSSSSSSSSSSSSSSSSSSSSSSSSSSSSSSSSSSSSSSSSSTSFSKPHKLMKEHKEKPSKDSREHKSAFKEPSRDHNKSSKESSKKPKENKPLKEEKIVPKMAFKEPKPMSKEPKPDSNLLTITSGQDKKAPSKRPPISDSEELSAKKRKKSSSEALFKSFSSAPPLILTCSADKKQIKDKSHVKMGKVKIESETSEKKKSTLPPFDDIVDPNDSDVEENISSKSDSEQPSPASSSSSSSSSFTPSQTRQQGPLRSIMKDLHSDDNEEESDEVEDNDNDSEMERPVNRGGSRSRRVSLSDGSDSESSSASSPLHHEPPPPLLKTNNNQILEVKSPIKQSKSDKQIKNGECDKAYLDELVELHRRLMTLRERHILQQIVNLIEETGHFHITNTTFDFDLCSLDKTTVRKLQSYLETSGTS
RAD54 branch – RAD54 (human) branch migration inhibition; Q92698; RAD54 Holliday junction branch migration, FAM/BHQ fluorescence; inhibition, % at 10.4 µM; 360,000 compounds, 0.14% hits;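 active means mean normalized replicate activity at least 40 and at least half of replicates scoring 40 or more; inconclusive means only one of the two criteria met; inactive means mean below 40 and under half of replicates reaching 40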;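 further: 0% = median of neutral control wells and 100% = median of positive control wells; inhibitors cause a drop in the FAM fluorescence signal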
DENV2 CPE rescue – DENV2-induced cell death inhibition; DENV2-infected cells, cytopathic effect rescue, plate reader; CPE inhibition, % at 9.99 µM; 350,000 compounds, 1.7% hits; AID 651640; in the data active means CPE inhibition above about 20%, passing the limit was not always enough; inconclusive means no clear call, values can overlap the other calls; tested in BHK-21 cells;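 further: 0% = median of neutral control wells and 100% = median of positive control wells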
INS-1E GSIS act – GLuc luminescence reporter in INS-1E cells, primary screen for activators of glucose-dependent secretion of insulin | INS-1E GLuc reporter insulin secretion, 2-3 h | activation, % at 16.6 µM | 370,000 compounds, 0.61% hits | AID 743287;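 active means lowest replicate activation of at least 40%, so every replicate reaches that level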;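 further: 0% = median of neutral control wells and 100% = median of IBMX positive control wells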
RAD52 anneal inh – blocks human RAD52 DNA annealing; recombinant RAD52 DNA annealing, FRET fluorescence; inhibition, % at 18.7 µM; 360,000 compounds, 0.46% hits; AID 651710;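 active means every replicate showing at least 50% inhibition; inconclusive means mean inhibition at least 50% but not in every replicate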
dFosB activator – activators of mouse delta FosB homodimer. P13346. purified delta FosB, TAMRA-CDK5 oligo fluorescence polarization; percent of positive-control signal above neutral wells. activation, % at 25 µM. 340,000 compounds, 0.99% hits. AID 493131;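 active means mean activation above about 17%, with every replicate also reaching it, limit read from the data, passing the limit was not always enough; inconclusive means only one of the two conditions met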
The depositor's hits bear a star; ! = repeats disagree.

For COc1ccc(C(=O)Cc2ccc3c(c2)OCO3)c(O)c1 the results were INS-1E GSIS act 41* and dFosB activator 3.
Screening C[C@@H]1CN([C@@H](C)CO)S(=O)(=O)c2ccc(Br)cc2O[C@@H]1CN(C)S(=O)(=O)c1cn(C)cn1 returned MLL AF4-AF9 inh -2, RAD54 branch 1, DENV2 CPE rescue 24*!, INS-1E GSIS act -10 and RAD52 anneal inh 6.
For CCOc1ccccc1NC(=O)C(C)N1C(=O)c2ccccc2S1(=O)=O (stereo not drawn) the results were MLL AF4-AF9 inh 29*, DENV2 CPE rescue -2, INS-1E GSIS act -11, RAD52 anneal inh 5 and dFosB activator -9.
For C[C@@H]1CN([C@H](C)CO)C(=O)c2cccc(NC(=O)c3cnccn3)c2O[C@H]1CN(C)C(=O)Nc1ccc2c(c1)OCO2 the results were MLL AF4-AF9 inh -2, RAD54 branch 4, DENV2 CPE rescue -3, INS-1E GSIS act 16 and RAD52 anneal inh -14.
`CCOC1=C2CN(S(=O)(=O)c3ccc(C)cc3)C(c3cccc(Cl)c3)CC2N(S(=O)(=O)c2ccc(Cl)cc2)C(c2ccccc2)C1` (stereo not drawn) gave DENV2 CPE rescue 32*, INS-1E GSIS act 14 and RAD52 anneal inh -15.
`C[C@H](CO)N1C[C@H](C)[C@H](CN(C)S(=O)(=O)c2ccc(F)cc2)Oc2ccc(NS(=O)(=O)c3ccc(Cl)cc3)cc2C1=O` gave MLL AF4-AF9 inh 1, RAD54 branch -1, DENV2 CPE rescue inconclusive, INS-1E GSIS act -19 and RAD52 anneal inh -5.
For C[C@@H]1CCCCO[C@H](CN(C)C(=O)Nc2ccc3c(c2)OCO3)[C@@H](C)CN([C@H](C)CO)C(=O)c2cc(NS(=O)(=O)c3ccccc3)ccc2O1 the results were MLL AF4-AF9 inh 4, RAD54 branch 1, DENV2 CPE rescue 3, INS-1E GSIS act 5 and RAD52 anneal inh -5.
For O=C(Cc1ccccc1)N[C@H]1CC[C@@H](CC(=O)N2CCOCC2)O[C@@H]1CO the results were MLL AF4-AF9 inh -13, RAD54 branch -3, DENV2 CPE rescue -2, INS-1E GSIS act 24 and RAD52 anneal inh 21.
CNC[C@H]1Oc2ccc(NC(=O)CCN3CCOCC3)cc2C(=O)N([C@@H](C)CO)C[C@@H]1C was read as INS-1E GSIS act 11.
`COCCN(C(=S)Nc1cccc(C)c1)C(C)c1cccs1` (stereo not drawn) gave MLL AF4-AF9 inh -7, DENV2 CPE rescue 30*, INS-1E GSIS act -16, RAD52 anneal inh -18 and dFosB activator -3.
C[C@@H]1CN([C@@H](C)CO)C(=O)c2cc(C#CC3CCCC3)cnc2O[C@H]1CN(C)C(=O)C1CC1 was read as MLL AF4-AF9 inh 0, RAD54 branch 10, DENV2 CPE rescue 28*, INS-1E GSIS act 4 and RAD52 anneal inh -22.
COc1ccc(NC(=O)CN2CCOCC2)cc1S(=O)(=O)N1CCCCC1 was read as MLL AF4-AF9 inh 1, RAD54 branch 15, DENV2 CPE rescue 2, INS-1E GSIS act 8, RAD52 anneal inh -3 and dFosB activator 7.
Screening COc1ccc(Nc2cc(C)nc3ccccc23)cc1 returned MLL AF4-AF9 inh 2, RAD54 branch 35, INS-1E GSIS act 42*, RAD52 anneal inh 18 and dFosB activator 8.
For CC(=O)c1ccc(N=Nc2ccc(C)cc2)cc1 the results were MLL AF4-AF9 inh 11, DENV2 CPE rescue -8, INS-1E GSIS act -12, RAD52 anneal inh -16 and dFosB activator -4.
`CCNc1nc(NC(C)CC)nc(ON=C(C)C)n1` (stereo not drawn) gave MLL AF4-AF9 inh -1, RAD54 branch -3, DENV2 CPE rescue 7, INS-1E GSIS act 56*, RAD52 anneal inh -18 and dFosB activator 2.
COc1ccc2c3c(n(C)c2c1)[C@@H](CO)N(CC1CC1)CC31CCN(C(=O)NC2CCCC2)CC1 was read as MLL AF4-AF9 inh 1, DENV2 CPE rescue -9, INS-1E GSIS act -10 and RAD52 anneal inh -39.
N#Cc1c(Cl)cccc1N1CCSCC1 was read as MLL AF4-AF9 inh -4, DENV2 CPE rescue 36*, INS-1E GSIS act 2 and RAD52 anneal inh 1.
Screening COCC(=O)N1[C@H](CO)[C@H](c2ccccc2-c2cccc(F)c2)[C@@H]1C#N returned MLL AF4-AF9 inh -1, DENV2 CPE rescue 33*, INS-1E GSIS act 8 and RAD52 anneal inh -3.
`COc1ccc(C(O)c2nccc3cc(OC)c(OC)cc23)cc1OC` (stereo not drawn) gave MLL AF4-AF9 inh 1, DENV2 CPE rescue 0, INS-1E GSIS act 83*, RAD52 anneal inh -9 and dFosB activator -1.
CC1(C)CC(=O)C2=C(C1)NC(=O)NC2c1ccccc1Cl (stereo not drawn) was read as MLL AF4-AF9 inh -8, RAD54 branch -16, DENV2 CPE rescue 4, INS-1E GSIS act -4, RAD52 anneal inh -16 and dFosB activator -2.
`C[C@@H]1CN([C@@H](C)CO)C(=O)CCCn2cc(nn2)CO[C@@H]1CN(C)C` gave INS-1E GSIS act -6.
`O=C(C1CC1)N1C[C@H]2[C@@H](c3ccccc31)[C@@H](CO)N2C(=O)Nc1cccc(F)c1` gave MLL AF4-AF9 inh -8, RAD54 branch -2, DENV2 CPE rescue -7, INS-1E GSIS act 0 and RAD52 anneal inh 3.
For COc1ccc2c3c(n(C)c2c1)[C@@H](CO)NCC31CN(Cc2ccncc2)C1 the results were INS-1E GSIS act 2.
`O=C1C=C(c2c(O)ccc3ccccc23)c2ccccc2C1=O` gave MLL AF4-AF9 inh 22, DENV2 CPE rescue -2, INS-1E GSIS act 41*, RAD52 anneal inh -5 and dFosB activator -6.
CCOc1ccc(-c2noc(CCC(=O)NC)n2)cc1OCC was read as RAD54 branch 2, INS-1E GSIS act 56* and dFosB activator 0.
For Cc1ccc([C@H]2N[C@]3(CCCN(Cc4ccco4)C3=O)[C@H]3C(=O)N(C)C(=O)[C@@H]23)cc1 the results were MLL AF4-AF9 inh 0, RAD54 branch -8, DENV2 CPE rescue 60* and RAD52 anneal inh -12.

Screening results deposited in PubChem by Broad Institute.
